TexasRed fluor: counter-screen for TRb-SRC2 inhibitors: fluorescence interference; TRb/SRC2 Texas Red total fluorescence interference; Potency, µM (highest dose often 106 µM), without a hit: at the highest dose fluorescence change, negative = quenching; 280,000 tested, 0.29% active; AID 1479; active = well fitted curve in either direction with a large enough effect; inconclusive = small, poorly fitted or top-dose-only effect
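Human TRb ligand-binding domain at 0.6 uM with 20 nM Texas Red SRC2 peptide in Tris buffer containing 1 uM T3 and 5% DMSO, incubated with compound 5 h at ambient temperature. Total fluorescence (555/632 nm) calculated as parallel + 2 × perpendicular.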
Tau fluor cs: counter-screen for tau fibril formation inhibitors; tau K18 P301L Alexa594 fluorescence, heparin fibrillization; Potency, µM (highest dose often 57.7 µM), without a hit: at the highest dose activity change, negative = decrease; 280,000 tested, 0.93% active; also: nearly all actives have a fitted effect of over 55% in size
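Human tau K18 P301L (15 uM unlabeled, 0.24 uM Alexa 594-labeled) in 100 mM sodium acetate pH 7 with 20 uM heparin, 6 hr at 37 C. ThT 30 uM added, 1 hr ambient; Alexa 594 FP and total fluorescence read at 555/632 nm.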
TRb SRC2 PPI: disrupts binding of human TR beta to SRC2; P10828; TRbeta-SRC2 peptide binding, fluorescence polarization; receptor liganded with 1 µM T3; Potency, µM (top dose mostly 106 µM), for inactives: at the top dose activity change, negative = inhibition, actives largely listed as inhibitors; 280,000 tested, 0.065% active; AID 1469;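 also: plate controls were bound peptide for no effect and peptide without receptor for full effect; nearly all actives have a fitted effect of over 50% in size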
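Decrease in fluorescence polarization of 20 nM Texas Red SRC2 coactivator peptide flagged inhibition of its binding to 0.6 uM TRb LBD; 1 uM T3 included, incubation 5 hr, ex 555/em 632 nm.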
Tau FP inhib: blocks human tau fibril formation measured by polarization; P10636; K18 P301L tau heparin fibrillization, Alexa594 FP, 6 h; Potency, µM (highest dose often 57.7 µM), for the others: top-dose activity, negative = inhibition, actives largely listed as inhibitors; 280,000 tested, 0.39% active; AID 1468; also: nearly all actives have a fitted effect of over 55% in size
Target sequence (P10636 561-689 P618L limits assumed): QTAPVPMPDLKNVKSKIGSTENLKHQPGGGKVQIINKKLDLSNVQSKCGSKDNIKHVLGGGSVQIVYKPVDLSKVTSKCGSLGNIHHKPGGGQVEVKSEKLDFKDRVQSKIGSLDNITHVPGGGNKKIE
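Human K18 P301L fragment (15 uM unlabeled plus 0.24 uM Alexa 594-labeled) in 100 mM sodium acetate pH 7 with compound, aggregation induced by 20 uM heparin for 6 hr at 37 C. ThT (30 uM) added for 1 hr, then Alexa 594 FP read.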
RGS12 GoLoco inh: blocks human Gai1 binding to RGS12 GoLoco peptide, red readout; P63096; Gai1:RGS12 GoLoco peptide FP, rhodamine, 10 min; Potency, µM (titrated, usually from 61.6 µM), without a hit: top-dose activity, negative = inhibition, usual class: inhibitors; 230,000 tested, 0.44% active; active = well fitted inhibition curve with a large enough effect, not every such curve was filed as active; inactive = no such curve, though single readings can be large or run the other way; also: nearly all actives have a fitted effect of over 30% in size
Target sequence (P63096 whole entry, looked up): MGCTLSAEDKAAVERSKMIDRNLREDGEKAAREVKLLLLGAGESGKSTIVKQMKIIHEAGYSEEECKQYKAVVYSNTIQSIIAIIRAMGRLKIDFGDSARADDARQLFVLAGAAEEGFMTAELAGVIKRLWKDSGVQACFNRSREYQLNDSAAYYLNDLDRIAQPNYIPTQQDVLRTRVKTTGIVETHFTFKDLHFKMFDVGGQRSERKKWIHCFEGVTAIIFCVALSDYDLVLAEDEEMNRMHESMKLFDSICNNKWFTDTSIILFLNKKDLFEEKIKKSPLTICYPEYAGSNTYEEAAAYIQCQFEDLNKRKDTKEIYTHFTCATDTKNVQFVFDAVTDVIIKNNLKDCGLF
Tau ThT inhib: blocks human tau fibril formation measured by thioflavin T; 270,000 tested, 2.1% active; AID 1460; Potency, µM (doses to about 57.4 µM), for the others: at the top dose activity, negative = inhibition, usual class: inhibitors; P10636; recombinant tau K18 P301L (four-repeat tau fragment), heparin-induced fibrillization, ThT fluorescence; also: nearly all actives have a fitted effect of over 55% in size
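K18 P301L tau (15 uM + 0.24 uM Alexa 594-tagged), heparin 20 uM, NaOAc pH 7, 6 h 37 C; ThT 30 uM, 1 h RT, ex 450/em 510 nm.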
An asterisk follows results filed as active; ? = inconclusive; . = no result shown; [ ] = another dose, or the depositor's remark. Rows were chosen to be rich in hits. Some 3.2% of all compounds tested hit in one or more screens of this group. Unless noted, calls follow the shape of the dose curve; as a rule, active = well fitted curve in the direction sought with a large enough effect; inconclusive = small, poorly fitted or top-dose-only effect, or another doubt; inactive = no such curve, though single readings can be large; an effect the other way counts as inactive or inconclusive. Unless noted, % is scaled to controls: 0 for no effect and ±100 for the full control effect; potency is read from the fitted curve at half-maximal effect.

SMILES | TexasRed fluor | Tau fluor cs | TRb SRC2 PPI | Tau FP inhib | RGS12 GoLoco inh | Tau ThT inhib
O=C(Cc1nc2ccccc2[nH]1)c1ccc([N+](=O)[O-])cc1 | -2% | ? | -1% | ? | -3% | 16µM*
COc1ccc(Oc2c(-c3ccc(O)cc3O)n[nH]c2C)cc1 | 0% | ? | 12% | 12% | 2% | -3%
CCNc1nc(NC(C)CC)nc(OC)n1 (stereo unspecified) | 0%[201 µM] | . | 0%[201 µM] | . | . | .
CCC1CC=CC2C1C(=O)N(Cc1ccccc1)C2c1ccc(OC)c(Cl)c1 (stereo unspecified) | 0% | . | -8% | . | . | .
N[C@@H](Cc1cc(-c2ccc(Cl)cc2Cl)cc(CP(=O)(O)O)c1O)C(=O)O | -5% | 7% | 3% | -3% | -21% | 11%
Cc1ccc(-c2onc(C)c2C)cc1S(=O)(=O)N1CCCCC1 | -2% | -19% | 2% | 6% | . | -8%
Clc1ccc(C[n+]2csc3ccccc32)cc1 | -1% | -12% | -9% | ? | -2% | 22µM*
O=C1NC(=O)c2cc(Nc3ccc(F)cc3)c(Nc3ccc(F)cc3)cc21 | 2% | 14µM*[quencher] | 2% | -5% | 12% | 13µM*
Cc1cc(N2CCCCC2)nc2ccc(NC(=O)c3cccc(Cl)c3)cc12 | -3% | 14µM*[quencher] | -5% | ? | . | 10µM*
CCOc1ccc(-c2ccc(/C=C3/C(=N)N4C(C)=CSC4=NC3=O)o2)c([N+](=O)[O-])c1 | 79µM*[quencher] | ? | ? | 14% | 19% | 3.2µM*
CCC1CC=CC2C1C(=O)N(Cc1ccccc1)C2c1ccc2ccccc2c1 (stereo unspecified) | 1% | . | 2% | . | . | .
O=C(O)[C@@H](O)[C@@H](O)[C@@H](O)[C@@H](O)c1nc2ccccc2s1 | . | . | . | . | 0%[14.2 µM] | .
COc1cccc(C(=O)/C=C/c2ccc(N3CCCCC3)c([N+](=O)[O-])c2)c1 | 1% | ? | -21% | -3% | 6% | 7.9µM*
Cc1cc(CNC(=O)[C@]2(C(F)(F)F)C[C@H](CCC3CCCCC3)CCCO2)nn1C | -3% | . | 10% | . | . | .
CCCn1c(-c2ccc(F)cc2)nc2c(N3CCN(C)CC3)nc(C)nc21 | -1% | -6% | 5% | ? | 1% | -2%
CCCC(=O)c1cc(O)c(O)cc1O | -14% | . | 6% | . | -17% | .
CC(C)c1ccc(/C=C(\C#N)c2nc(-c3ccc(O)cc3)cs2)cc1 | -72% | 8.9µM*[quencher] | -18% | 13µM* | . | 7.9µM*
CSc1cnc2c(=O)n(C)c(=O)[nH]c2n1 | -1% | 3% | 1% | 6% | 11% | 3%
CC1C(=O)OC2CC34C5CC(C(C)(C)C)C36C(OC(=O)C6O)OC4(C(=O)O5)C21O (stereo unspecified) | -1% | -6% | -7% | 0% | 5% | -3%
C=CCS/C(N)=N\N=C\c1cc(Br)cc([N+](=O)[O-])c1O | -4% | ? | -10% | 7% | 5% | 13µM*
COc1cc(C(C)C)c2c(c1)S(=O)(=O)N(COc1cc(=O)n3cccc(OCCN4CCCCC4)c3n1)C2=O | -17% | . | 4% | . | . | .
O=C(Nc1ccc([N+](=O)[O-])cc1)Nc1ccc(OC(F)F)c(Cl)c1 | -1% | ? | -3% | 10µM* | -3% | ?
CC[C@H](NC(C)C)[C@H](O)c1ccc(O)c(O)c1 | 0% | . | -3% | . | 4%[21.6 µM] | .
CC1=C(C)/C(=N\OC(=O)/C=C/c2ccccc2)C=CC1=O | -5% | -21% | -2% | ? | 0% | 13µM*
COc1cccc([C@@H]2Oc3ccc(Br)cc3C[C@H]2O)c1 | 1% | -10% | 4% | 4% | 1% | -10%
SMILES | TexasRed fluor | Tau fluor cs | TRb SRC2 PPI | Tau FP inhib | RGS12 GoLoco inh | Tau ThT inhib
O=C(COCC(=O)Nc1cccc(C(F)(F)F)c1)Nc1cccc(C(F)(F)F)c1 | -1% | ? | -15% | 11µM* | 6% | 5%
O=C1C(Cl)=C(NCCN2CCOCC2)C(=O)c2ncccc21 | -16% | ? | ? | ? | 4% | 13µM*
Cc1c(N=C2C=C(Br)C(=O)C(Br)=C2)c(=O)n(-c2ccccc2)n1C | 1% | 16µM*[quencher] | 1% | 25µM* | -3% | 16µM*
CCCc1ccc(C(=O)O)cc1 | -4% | . | 6% | . | -2% | .
O=C(Cl)c1cccc([N+](=O)[O-])c1 | -2% | . | -1% | . | -2% | .
O=[N+]([O-])c1ccc(/C=N/n2cnc3ccccc32)s1 | -2% | 25µM*[quencher] | 6% | -12% | -2% | 14µM*
CCCCN(CCCNC(=O)c1cc(Nc2ccc(OC)cc2OC)nc2ccccc12)Cc1ccccc1 | -3% | 10µM*[quencher] | 5% | 15% | . | ?
COc1cc(/C=N/NC(=O)c2cc(-c3cccs3)nc3ccccc23)ccc1O | 0% | 18µM*[quencher] | -3% | 3% | 5% | ?
CNc1ccc(Br)cc(C(=O)/C=C/c2ccc(OC)cc2)c1=O | -10% | ? | -5% | ? | 12% | 14µM*
COCCNc1ncnc2ccc(-c3cccc(OC)c3)cc12 | . | . | . | . | 16% | .

Compound activity from PubChem.
